# Records with an inconclusive call do not appear. Activity calls are given as the source filed them. Unless noted, calls follow the shape of the dose curve; as a rule, active = well fitted curve in either direction with a large enough effect (not every such curve was filed as active); inconclusive = small, poorly fitted or top-dose-only effect, or another doubt; inactive = flat fitted curve, though single readings scatter.
# Columns and labels:
# [1] = target: Lysosomal acid glucosylceramidase (Homo sapiens) (UniProt P04062); experiment: Glucocerebrosidase-p2 (AID 348; in the data active = potency below about 10 µM; also: potency is read from the fitted curve at half-maximal effect); conditions: purified GBA, blue fluorogenic substrate, 40 min
# Chain of Lysosomal acid glucosylceramidase (Homo sapiens) (P04062 whole entry, looked up): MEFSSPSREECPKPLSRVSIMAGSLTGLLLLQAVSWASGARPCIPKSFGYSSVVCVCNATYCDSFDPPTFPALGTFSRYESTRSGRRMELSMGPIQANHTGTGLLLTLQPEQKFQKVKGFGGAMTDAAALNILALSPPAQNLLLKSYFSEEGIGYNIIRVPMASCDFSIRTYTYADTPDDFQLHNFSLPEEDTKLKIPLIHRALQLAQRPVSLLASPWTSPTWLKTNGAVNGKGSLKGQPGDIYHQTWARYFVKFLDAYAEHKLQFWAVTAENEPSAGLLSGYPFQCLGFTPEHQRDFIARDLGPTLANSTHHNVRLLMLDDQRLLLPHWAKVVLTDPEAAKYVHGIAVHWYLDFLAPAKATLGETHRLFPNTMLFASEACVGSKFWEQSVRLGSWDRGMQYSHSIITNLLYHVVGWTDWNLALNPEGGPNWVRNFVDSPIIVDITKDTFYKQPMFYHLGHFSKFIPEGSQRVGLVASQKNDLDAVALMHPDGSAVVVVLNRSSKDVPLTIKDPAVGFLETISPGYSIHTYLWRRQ
# In short: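 Compounds titrated from 0.6 nM upwards against 0.2 nM enzyme in pH 5.9 citric acid/KH2PO4, taurocholate, tween-20; blue fluorogenic substrate 80 uM, 40 min room temperature, stopped and read Ex 365/Em 440 for AC50.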
# [2] = AP1 Signaling Pathway (AID 357); conditions: ME-180 AP-1-bla reporter, EGF-induced, beta-lactamase ratio, 5 h; at 7.69 µM (top of the series) unless noted;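 also: ME-180 reporter cells stimulated with EGF at its EC50 level; % is scaled to controls: 0 for no effect and ±100 for the full control effect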
# In short: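 Modulation of EGF-driven AP-1 transcription was assessed with a beta-lactamase reporter in ME-180 cells. Compound and EC50 EGF were co-incubated 5 hours at 37 °C before 2.5-hour CCF4 loading at room temperature and dual-emission reading.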
# [3] = target: Cytochrome P450 1A2 (Homo sapiens) (UniProt P05177); experiment: p450-cyp1a2 (AID 410; calls by dose curve; also: potency is read from the fitted curve at half-maximal effect;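 as to activity change, negative = inhibition: -100% = full effect of reference inhibitor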); conditions: recombinant CYP1A2, luciferin-ME demethylation, luminescence; series mostly up to 57 µM
# Chain of Cytochrome P450 1A2 (Homo sapiens) (P05177 whole entry, looked up): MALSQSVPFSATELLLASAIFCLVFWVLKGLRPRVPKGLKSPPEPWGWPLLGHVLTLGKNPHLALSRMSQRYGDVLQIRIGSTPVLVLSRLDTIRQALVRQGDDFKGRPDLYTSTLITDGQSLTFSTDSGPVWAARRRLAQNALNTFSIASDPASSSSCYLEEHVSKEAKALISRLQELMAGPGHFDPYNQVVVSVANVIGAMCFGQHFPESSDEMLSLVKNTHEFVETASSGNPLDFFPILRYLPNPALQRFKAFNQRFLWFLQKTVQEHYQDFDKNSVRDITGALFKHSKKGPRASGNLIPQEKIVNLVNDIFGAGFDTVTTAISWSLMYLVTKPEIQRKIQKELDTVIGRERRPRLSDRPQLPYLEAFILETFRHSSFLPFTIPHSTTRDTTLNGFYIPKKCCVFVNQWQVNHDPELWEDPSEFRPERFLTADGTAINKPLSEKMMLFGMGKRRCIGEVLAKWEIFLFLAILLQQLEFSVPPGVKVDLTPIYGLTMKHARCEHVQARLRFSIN
# In short: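 Human CYP1A2 (20nM) demethylated Luciferin-ME at its Km (100uM) in 100mM KPO4. After 10 min compound preincubation, NADPH regeneration ran the reaction 60 min at room temperature. Luciferin was read by luminescence, normalized to 57 uM furafylline.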
# [4] = Stat Signaling Pathway (AID 446); conditions: ME-180 (cervical carcinoma) SIE beta-lactamase reporter, IL-6 stimulated, 5 h; at 7.69 µM (top of the series) unless noted;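 also: ME-180 cervical cancer cells given 40 pM IL-6 alongside compound; SIE-controlled beta-lactamase reporter measured as 460/530 nm FRET emission ratio; % is scaled to controls: 0 for no effect and ±100 for the full control effect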
# In short: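 IL-6/STAT signaling read in ME-180 cells via an SIE beta-lactamase reporter. Stimulus was 40 pM IL-6 (its AC50) for 5 hrs, so both activation and inhibition register.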
# [5] = target: Glucocorticoid receptor (Homo sapiens) (UniProt P04150); experiment: GR-EFC Redistribution (AID 451; calls by dose curve; also: potency is read from the fitted curve at half-maximal effect); conditions: CHO-K1 GR-EFC translocation, beta-gal luminescence, 2 h
# Chain of Glucocorticoid receptor (Homo sapiens) (P04150 whole entry, looked up, the tested form may be a part): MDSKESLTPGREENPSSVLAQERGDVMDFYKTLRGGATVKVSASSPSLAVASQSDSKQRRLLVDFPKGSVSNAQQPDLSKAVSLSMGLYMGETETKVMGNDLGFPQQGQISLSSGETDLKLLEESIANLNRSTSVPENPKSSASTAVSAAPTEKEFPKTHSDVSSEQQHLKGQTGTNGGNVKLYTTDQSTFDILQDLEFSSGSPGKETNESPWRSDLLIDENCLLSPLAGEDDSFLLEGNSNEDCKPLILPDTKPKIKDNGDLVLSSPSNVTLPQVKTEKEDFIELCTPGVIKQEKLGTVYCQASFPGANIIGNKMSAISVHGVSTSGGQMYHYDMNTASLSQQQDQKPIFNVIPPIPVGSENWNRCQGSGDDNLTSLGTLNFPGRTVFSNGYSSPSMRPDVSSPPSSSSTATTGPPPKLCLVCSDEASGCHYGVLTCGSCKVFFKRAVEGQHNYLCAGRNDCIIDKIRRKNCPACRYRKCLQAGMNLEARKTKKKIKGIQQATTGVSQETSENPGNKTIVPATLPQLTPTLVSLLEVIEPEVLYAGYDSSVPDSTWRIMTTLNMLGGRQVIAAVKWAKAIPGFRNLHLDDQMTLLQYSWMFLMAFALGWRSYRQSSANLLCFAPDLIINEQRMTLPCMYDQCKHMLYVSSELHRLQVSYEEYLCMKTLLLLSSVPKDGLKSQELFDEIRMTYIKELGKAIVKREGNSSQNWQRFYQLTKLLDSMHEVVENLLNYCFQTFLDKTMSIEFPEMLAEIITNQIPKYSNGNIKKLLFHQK
# In short: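 Translocation of GR-ED fusion to nuclear EA restores b-gal, read by luminescence after 1 h room-temperature detection. Engineered CHO-K1 biosensor cells, 1,000/well, exposed 2 h at 37 C to titrations up to 46 uM final.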
# [6] = target: Mitogen-activated protein kinase 10 (Mus musculus) (UniProt Q61831); experiment: JNK3 AlphaScreen Assay (AID 530); conditions: JNK3 lysate, c-Jun phosphorylation; series mostly up to 57.1 µM;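 also: kinase came from lysate of stimulated human HepG2 cells; signal reports phosphorylation of biotinylated GST-cJun 1-79 at Ser73 with 10 µM ATP; % is scaled to controls: 0 for no effect and ±100 for the full control effect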
# In short: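 Room-temperature AlphaScreen kinase assay; pre-activated HepG2 lysate as JNK3 source, biotin-GST-cJun(1-79) substrate, 10 uM ATP, compound 15 min preincubation.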
# [7] = target: 3',5'-cyclic-AMP phosphodiesterase 4B (Homo sapiens) (UniProt Q07343); experiment: qHTS Assay for Inhibitors of PDE-IV (AID 607; active = well fitted activation curve with a large enough effect in the main read-out, with a control signal flat, not every such curve was filed as active; also: % of control where 0% means no effect); conditions: HEK293 ACTOne CNG channel cells, membrane potential fluorescence; series mostly up to 22.9 µM
# Chain of 3',5'-cyclic-AMP phosphodiesterase 4B (Homo sapiens) (Q07343 whole entry, looked up): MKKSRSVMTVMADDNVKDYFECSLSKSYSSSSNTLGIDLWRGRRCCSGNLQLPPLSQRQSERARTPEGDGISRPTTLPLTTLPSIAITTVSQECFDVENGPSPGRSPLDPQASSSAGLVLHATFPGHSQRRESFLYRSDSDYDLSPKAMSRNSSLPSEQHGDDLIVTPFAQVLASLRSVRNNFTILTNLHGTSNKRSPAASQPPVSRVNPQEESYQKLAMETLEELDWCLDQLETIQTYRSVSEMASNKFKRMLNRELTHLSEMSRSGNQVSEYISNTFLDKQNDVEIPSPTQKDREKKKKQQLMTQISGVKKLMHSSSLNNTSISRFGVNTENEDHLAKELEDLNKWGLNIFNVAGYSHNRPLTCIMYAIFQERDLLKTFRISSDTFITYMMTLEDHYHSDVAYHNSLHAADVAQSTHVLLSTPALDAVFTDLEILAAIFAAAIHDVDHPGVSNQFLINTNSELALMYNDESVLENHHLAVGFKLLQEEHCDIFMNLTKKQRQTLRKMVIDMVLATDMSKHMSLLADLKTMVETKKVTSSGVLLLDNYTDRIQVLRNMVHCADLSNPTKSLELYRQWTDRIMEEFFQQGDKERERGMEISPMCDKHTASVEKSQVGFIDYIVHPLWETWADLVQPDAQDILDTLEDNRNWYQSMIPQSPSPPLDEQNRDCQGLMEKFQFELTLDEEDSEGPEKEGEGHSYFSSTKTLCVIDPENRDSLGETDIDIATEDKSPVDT
# In short: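 Live HEK293 cells with a modified cyclic nucleotide-gated (CNG) channel report intracellular cAMP via membrane-potential dye fluorescence (ex 535/em 590 nm). Endogenous PDE-IV was targeted. Compounds were tested at up to 22.9 uM final; RO 20-1724 100 uM served as control.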
# [8] = target: Cytochrome P450 3A4 (Homo sapiens) (UniProt P08684); experiment: qHTS Assay for Activators of Cytochrome P450 3A4 (AID 885; active = well fitted curve in the direction sought with a large enough effect; an effect the other way counts as inactive or inconclusive; also: nearly all actives have a fitted effect of over 65% in size; also: potency is read from the fitted curve at half-maximal effect); conditions: recombinant CYP3A4, Luciferin-PPXE luminescence, 60 min; series mostly up to 57.1 µM
# Chain of Cytochrome P450 3A4 (Homo sapiens) (P08684 whole entry, looked up): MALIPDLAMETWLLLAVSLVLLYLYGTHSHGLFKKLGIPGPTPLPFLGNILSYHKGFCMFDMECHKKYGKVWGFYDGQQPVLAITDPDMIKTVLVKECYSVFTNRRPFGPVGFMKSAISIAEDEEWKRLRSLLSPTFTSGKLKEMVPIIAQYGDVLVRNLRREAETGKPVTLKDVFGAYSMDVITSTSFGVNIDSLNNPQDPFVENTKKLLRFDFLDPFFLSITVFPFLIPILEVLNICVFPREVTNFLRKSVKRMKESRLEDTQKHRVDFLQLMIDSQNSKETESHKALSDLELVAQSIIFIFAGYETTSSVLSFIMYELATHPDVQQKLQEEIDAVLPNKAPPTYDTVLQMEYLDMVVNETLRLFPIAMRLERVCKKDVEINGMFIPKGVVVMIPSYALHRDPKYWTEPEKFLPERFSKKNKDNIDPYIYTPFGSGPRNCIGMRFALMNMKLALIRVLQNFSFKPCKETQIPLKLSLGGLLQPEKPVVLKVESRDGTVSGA
# In short: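 Quantitative HTS format: compounds preincubated with 20nM human CYP3A4 and Luciferin-PPXE substrate at KM, reaction started by NADPH regeneration, stopped after 60 min, luciferase luminescence read 20 min later.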
# [9] = qHTS Assay for Lipid Storage Modulators (AID 1519; calls by dose curve); conditions: Drosophila S3 cells, BODIPY lipid droplet/cell ratio, laser cytometry, cells loaded with oleic acid; for activity change, negative = inhibition: at 57.5 µM (top of the series)
# In short: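 Cells seeded at 5,000 per well were treated with compounds over a concentration series and loaded with oleic acid (400 uM, as added). Lipid droplet fluorescence (488 nm excitation, 500-530 nm channel) was read by laser-scanning cytometry and normalized to 20 uM Triacsin C.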
# [10] = Primary qHTS for small molecule stabilizers of the endoplasmic reticulum resident proteome: Secreted ER Calcium Modulated Protein (SERCaMP) assay (AID 1508630; active = well fitted curve in the direction sought with a large enough effect; an effect the other way counts as inactive or inconclusive; also: % is scaled to controls: 0 for no effect and ±100 for the full control effect); conditions: SH-SY5Y GLuc-SERCaMP (Gaussia luciferase released on ER calcium loss) secretion, thapsigargin, luminescence; series mostly up to 38.4 µM
# In short: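 GLuc-SERCaMP-expressing SH-SY5Y cells, pretreated 16 h with compound, are challenged with thapsigargin to empty ER calcium stores; after 4 h, coelenterazine is added directly to the medium and luminescence is imaged.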
# [11] = target: Cytochrome P450 2D6 (Homo sapiens) (UniProt P10635); experiment: qHTS Assay for Inhibitors and Substrates of Cytochrome P450 2D6 (AID 891; active = well fitted curve in the direction sought with a large enough effect; an effect the other way counts as inactive or inconclusive; also: potency is read from the fitted curve at half-maximal effect; nearly all actives have a fitted effect of over 60% in size); conditions: recombinant CYP2D6, luciferin-ME EGE luminescence; series mostly up to 57.1 µM
# Chain of Cytochrome P450 2D6 (Homo sapiens) (P10635 whole entry, looked up): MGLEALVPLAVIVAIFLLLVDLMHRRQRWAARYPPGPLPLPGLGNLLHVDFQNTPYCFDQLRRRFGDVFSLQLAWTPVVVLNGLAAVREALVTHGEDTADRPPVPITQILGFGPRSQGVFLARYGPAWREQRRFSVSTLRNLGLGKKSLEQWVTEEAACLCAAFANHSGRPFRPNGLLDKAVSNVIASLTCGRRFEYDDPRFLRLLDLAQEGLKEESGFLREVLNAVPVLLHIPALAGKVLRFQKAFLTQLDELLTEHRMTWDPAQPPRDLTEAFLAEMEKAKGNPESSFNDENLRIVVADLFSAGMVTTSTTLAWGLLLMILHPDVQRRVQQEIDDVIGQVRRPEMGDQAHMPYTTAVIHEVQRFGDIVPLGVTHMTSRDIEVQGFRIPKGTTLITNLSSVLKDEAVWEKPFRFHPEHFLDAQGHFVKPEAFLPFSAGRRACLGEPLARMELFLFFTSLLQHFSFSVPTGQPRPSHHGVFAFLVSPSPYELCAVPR
# In short: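 Human CYP2D6 (5 nM) with 30 uM Luciferin-ME EGE (at Km) in 100 mM KPO4, compound preincubated 10 min, then NADPH regeneration system for 60 min at room temperature. Luciferin read by luminescence; normalized to 1.43 uM quinidine.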
# [12] = target: Cytochrome P450 3A4 (Homo sapiens) (UniProt P08684); experiment: qHTS Assay for Inhibitors and Substrates of Cytochrome P450 3A4 (AID 884; active = well fitted curve in the direction sought with a large enough effect; an effect the other way counts as inactive or inconclusive; also: nearly all actives have a fitted effect of over 50% in size; also: potency is read from the fitted curve at half-maximal effect); conditions: recombinant CYP3A4, Luciferin-PPXE luminescence; series mostly up to 57.1 µM
# In short: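 20 nM human CYP3A4 with 25 uM Luciferin-PPXE (at KM) in 200 mM KPO4, preincubated 10 min with compound; NADPH regeneration started a 60 min RT reaction. Luciferin detected by luminescence, normalized to 57 uM ketoconazole as full inhibition.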
# [13] = measured here: cell count channel max response
# [14] = measured here: lipid channel max response
SMILES,Potency [1],"activity change, negative = inhibition [2]",Potency [3],"activity, negative = inhibition [4]",Potency [5],Potency [6],Potency [7],Potency [8],"activity change, negative = inhibition [9]","max response [9, 13] [%]","max response [9, 14] [%]",outcome [10],Potency [11],Potency [12]
c1ccc(-c2cccc(N3CCC4(CCNCC4)CC3)c2)cc1,> 11.4 µM (inactive),-2.96% (inactive),15.8 µM (active),-2.71% (inactive),> 46 µM (inactive),inactive,inactive,inactive,2.27% (inactive),-17,-12.4,inactive,,
CN1CCCC2(CCN(C(=O)c3cc(C(F)(F)F)cc(C(F)(F)F)c3)CC2)C1,> 11.4 µM (inactive),5.94% (inactive),inactive,4.14% (inactive),> 46 µM (inactive),inactive,inactive,inactive,3.25% (inactive),17.7,23.1,inactive,,
COC(=O)N1CCC2(CCCN(Cc3ccc(C#N)cc3)C2)CC1,> 11.4 µM (inactive),-3.68% (inactive),inactive,-2.36% (inactive),> 46 µM (inactive),inactive,inactive,inactive,-1.17% (inactive),13.4,12.9,inactive,0.316 µM (active),
Cn1cccc1C(=O)N1CCC2(CCCN(Cc3ccc(C#N)cc3)C2)CC1,> 11.4 µM (inactive),10.6% (inactive),12.6 µM (active),-1.12% (inactive),> 46 µM (inactive),inactive,inactive,inactive,1.29% (inactive),17.2,18.2,inactive,,
O=C(c1cc(C(F)(F)F)cc(C(F)(F)F)c1)N1CCC[C@@]2(CCN(c3ccccc3)C2)C1,> 11.4 µM (inactive),0.763% (inactive),inactive,2.5% (inactive),> 46 µM (inactive),inactive,inactive,inactive,-3.81% (inactive),10.6,10.6,inactive,,
O=C(c1cnccn1)N1CCC2(CC1)CN(C(c1ccccc1)c1ccccc1)C2,> 11.4 µM (inactive),-2% (inactive),25.1 µM (active),-4.86% (inactive),> 46 µM (inactive),inactive,inactive,12.6 µM (active),1.71% (inactive),6.7,10.5,inactive,6.31 µM (active),inactive
O=S(=O)(c1ccccc1)N1CCC2(CC1)CN(c1ccccn1)C2,> 11.4 µM (inactive),16% (inactive),inactive,-15% (inactive),> 46 µM (inactive),inactive,inactive,inactive,-4.43% (inactive),-4.86,-8.67,inactive,,
CC(C)CN1CCCC2(CCN(C(=O)c3csnn3)CC2)C1,> 11.4 µM (inactive),1.87% (inactive),inactive,-5.65% (inactive),> 46 µM (inactive),inactive,inactive,inactive,2.3% (inactive),15.1,21,inactive,5.01 µM (active),
COc1ccc(C(=O)N2CCC3(CCCN(Cc4ccccc4OC)C3)CC2)cc1,> 11.4 µM (inactive),0.332% (inactive),inactive,-6.54% (inactive),> 46 µM (inactive),inactive,inactive,inactive,-0.879% (inactive),-8.51,-6.45,inactive,,
Cn1cccc1C(=O)N1CCC2(CCCN(Cc3ccccc3)C2)CC1,> 11.4 µM (inactive),-4.68% (inactive),inactive,-3.12% (inactive),> 46 µM (inactive),inactive,inactive,inactive,3.59% (inactive),2.52,8.85,inactive,,
COc1ccccc1CN1CCCC2(CCN(C(=O)c3ccco3)CC2)C1,> 11.4 µM (inactive),-11.6% (inactive),inactive,-1.13% (inactive),> 46 µM (inactive),inactive,inactive,inactive,2.54% (inactive),5.74,11.8,inactive,2.51 µM (active),
O=C(Nc1cccc(F)c1)N1CC[C@@]2(CCCN(C(=O)c3cc(C(F)(F)F)cc(C(F)(F)F)c3)C2)C1,> 11.4 µM (inactive),-8.61% (inactive),inactive,-4.49% (inactive),> 46 µM (inactive),inactive,inactive,inactive,5.77% (inactive),-3.02,6,inactive,,
c1ccc(C(c2ccccc2)N2CC[C@@]3(CCCNC3)C2)cc1,> 11.4 µM (inactive),0.329% (inactive),inactive,8.51% (inactive),> 46 µM (inactive),inactive,inactive,inactive,-9.5% (inactive),4.5,-6.03,inactive,,7.94 µM (active)

# Source: PubChem BioAssay (NCATS)
